Reference: PubChem BioAssay (NCATS)
Inconclusive results are not listed. Activity calls are given as the source filed them. The call rests on the fitted dose curve; in most records, active means well fitted cell-killing curve with a large enough effect; inconclusive means small, poorly fitted or top-dose-only effect, or effect the other way; inactive means flat fitted curve, though single readings scatter.

Experiments:
Experiment in all cases: Primary qHTS to identify gynecologic anti-cancer compounds using libraries of approved drugs and bioactive compounds (AID 1345084); further: nearly all actives have a fitted effect of over 55% in size
Settings in all cases: Gynecologic cancer cell panel viability, ATPlite luminescence, 48 h; series mostly up to 57.5 µM
JEG-3 = test system: JEG-3
Method in brief: (§1)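 ATP-based viability (ATPlite), 1,000 cells/well, 16 h pre-incubation, 48 h compound at 37 C, 5% CO2, 15 min RT before read.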

OV90 = test system: OV90
Method in brief: as §1

PA-1 = test system: PA-1
Method in brief: as §1

SKOV3 = test system: SKOV3
Method in brief: as §1

Tov-21-G = test system: Tov-21-G
Method in brief: as §1

Tov112D = test system: Tov112D
Method in brief: as §1
On the % scale 0 is the no-effect control and ±100 the full control effect.

CC[C@H](C)/C=C(C)/C=C/C(=O)Cc1cc(O)c(C)c(O)c1C=O
inactive: Potency (JEG-3) | Potency (OV90) | Potency (PA-1) | Potency (SKOV3) | Potency (Tov-21-G) | Potency (Tov112D)

CCC(CC)n1ccc2c(C(=O)NCc3c(C)cc(C)[nH]c3=O)cc(C#N)cc21
inactive: Potency (JEG-3) | Potency (OV90) | Potency (PA-1) | Potency (SKOV3) | Potency (Tov-21-G) | Potency (Tov112D)

C[C@@]12C[C@]3(O)O[C@H](O1)[C@]1(COC(=O)c4ccccc4)[C@H]3C[C@@]12O[C@@H]1O[C@H](COC(=O)c2ccccc2)[C@@H](O)[C@H](O)[C@H]1O
inactive: Potency (JEG-3) | Potency (OV90) | Potency (PA-1) | Potency (SKOV3) | Potency (Tov-21-G) | Potency (Tov112D)

C[C@@H]1CC[C@]2(C(=O)O)CC[C@]3(C(=O)O)C(=CCC4[C@@]5(C)CC[C@H](O[C@@H]6O[C@@H](C)[C@H](O[C@@H]7O[C@H](CO)[C@@H](O)[C@H](O)[C@H]7O)[C@@H](O)[C@H]6O)C(C)(C)C5CC[C@]43C)C2[C@H]1C (some centres undefined)
inactive: Potency (JEG-3) | Potency (OV90) | Potency (PA-1) | Potency (SKOV3) | Potency (Tov-21-G) | Potency (Tov112D)

O=C(O[C@H]1[C@@H]2C=CO[C@@H](O[C@@H]3O[C@H](CO)[C@@H](O)[C@H](O)[C@H]3O)[C@@H]2[C@@]2(CO)O[C@@H]12)c1ccc(O)cc1
inactive: Potency (JEG-3) | Potency (OV90) | Potency (PA-1) | Potency (SKOV3) | Potency (Tov-21-G) | Potency (Tov112D)

CC12CC34C=CC(=O)C(C)(CCC(=O)O)C3C(CC1C4)O2 (centres undefined)
inactive: Potency (JEG-3) | Potency (OV90) | Potency (PA-1) | Potency (SKOV3) | Potency (Tov-21-G) | Potency (Tov112D)

C=C1[C@@H]2CC[C@@]3(C)[C@H](c4ccoc4)OC(=O)C[C@]13O[C@H]1CC(=O)C(C)(C)[C@H](CC(=O)OC)[C@]12C
inactive: Potency (JEG-3) | Potency (OV90) | Potency (PA-1) | Potency (SKOV3) | Potency (Tov-21-G) | Potency (Tov112D)

C=C[C@H]1[C@H](O[C@@H]2O[C@H](CO)[C@@H](O)[C@H](O)[C@H]2O)OC=C(C(=O)OC)[C@H]1C[C@@H]1N[C@H](C(=O)O)Cc2c1[nH]c1ccccc21
inactive: Potency (JEG-3) | Potency (OV90) | Potency (PA-1) | Potency (SKOV3) | Potency (Tov-21-G) | Potency (Tov112D)

CC1(C)CC2C3=CCC4C5(C)CCC(OC6OC(C(=O)O)C(O)C(O)C6OC6OC(CO)C(O)C(O)C6OC6OC(CO)C(O)C(O)C6O)C(C)(CO)C5CCC4(C)C3(C)CCC2(C)C(OC2OCC(O)C(OC3OC(CO)C(O)C(O)C3O)C2O)C1O (centres undefined)
inactive: activity change, negative = cytotoxicity (JEG-3) 6.32% [at 6.55 µM] | activity change, negative = cytotoxicity (OV90) -9.75% [at 6.55 µM] | activity change, negative = cytotoxicity (PA-1) 5.88% [at 6.55 µM] | activity change, negative = cytotoxicity (SKOV3) 16.1% [at 6.55 µM] | activity change, negative = cytotoxicity (Tov-21-G) -0.438% [at 6.55 µM] | activity change, negative = cytotoxicity (Tov112D) 1.06% [at 6.55 µM]
